According to PubChem BioAssay:
The source made the active and inactive calls.

Key:
Albumin (Bos taurus) = Albumin (Bos taurus) (UniProt P02769); assay: compounds binding labelled BSA control protein – biochemical, small-molecule microarray, Alexa647 label, 635/667 nm fluorescence, artefact control for SMM control protein annotation, profiling panel (AID 1118); conditions: BSA-A647 binding, fluorescence 635 nm, higher = more signal;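 also: score merges 667 nm emission intensity and signal-to-noise per printed compound spot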
Albumin (Bos taurus), sequence (P02769 whole entry, looked up): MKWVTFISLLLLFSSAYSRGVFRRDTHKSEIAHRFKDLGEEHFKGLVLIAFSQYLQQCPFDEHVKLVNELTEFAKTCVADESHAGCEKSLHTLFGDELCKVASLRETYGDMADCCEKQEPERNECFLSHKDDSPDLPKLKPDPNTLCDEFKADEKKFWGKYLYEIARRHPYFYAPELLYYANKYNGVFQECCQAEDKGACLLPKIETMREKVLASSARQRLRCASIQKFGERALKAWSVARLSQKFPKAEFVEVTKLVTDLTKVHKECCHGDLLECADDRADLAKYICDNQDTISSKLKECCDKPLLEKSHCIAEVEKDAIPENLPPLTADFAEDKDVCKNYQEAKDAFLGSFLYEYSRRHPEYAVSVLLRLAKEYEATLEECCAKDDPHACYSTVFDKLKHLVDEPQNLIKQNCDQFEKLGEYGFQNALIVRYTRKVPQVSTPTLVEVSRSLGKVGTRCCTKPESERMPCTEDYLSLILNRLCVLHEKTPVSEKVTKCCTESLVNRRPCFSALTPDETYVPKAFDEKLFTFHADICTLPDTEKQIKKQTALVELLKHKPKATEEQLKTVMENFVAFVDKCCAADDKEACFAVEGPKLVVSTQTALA

[1] = probe aXIP binding to arrayed compounds – biochemical, NeuroSMM set, 635/667 nm fluorescence, primary screen (AID 1119); conditions: small-molecule microarray, higher = more signal, called active from +8 up or from −8 down;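 also: probe is the protein aXip251-270 applied at 1 µg/mL to compound-printed slides; binding of probe to printed compounds measured as 667 nm fluorescence plus signal to noise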
[2] = probe aNOTCH3 binding on compound microarray – biochemical, small-molecule microarray, 635/667 nm fluorescence, primary screen (AID 1120); conditions: higher = more signal;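 also: probe is a biotin-tagged antibody raised against NOTCH3 rather than NOTCH3 protein; score merges spot fluorescence near 667 nm with spot signal to noise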
[3] = probe aNOTCH2 binding on compound microarray – biochemical, small-molecule microarray, 635/667 nm fluorescence, primary screen (AID 1121); conditions: higher = more signal;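 also: score merges feature fluorescence read at 667 nm with its signal to noise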
[4] = target: Carbonic anhydrase 2 (Homo sapiens) (UniProt P00918); assay: compounds binding carbonic anhydrase 2 – biochemical, small-molecule microarray, Alexa647-labelled CAII, profiling panel (AID 1122); conditions: CAII-A647 binding fluorescence, higher = more signal
[5] = COS7 lysate on small-molecule microarray, probe aHis, 635 nm (AID 1123); conditions: COS7 cell lysate, fluorescence, higher = more signal;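 also: z-score combines 667nm fluorescence intensity with signal-to-noise per printed compound spot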
[6] = probe aLAP1 signal on lysate-treated microarray – cell lysate, small-molecule microarray, COS7 lysate, primary screen (AID 1124); conditions: probe aLAP1, fluorescence, higher = more signal;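 also: lysate comes from COS7 cells expressing LAP1 and is applied at 0.3 µg/mL; score merges spot fluorescence near 667 nm with signal-to-noise over triplicate slides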
Sam68 (KHDRBS1) = assay: compounds binding KHDRBS1 protein – biochemical, small-molecule microarray, 635 nm fluorescence, primary screen (AID 1125); conditions: higher = more signal;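 also: score merges 667 nm channel intensity with signal to noise over triplicate slides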
[7] = test system: Chordin-like protein 2 (CHRDL2); assay: compounds binding chordin-like 2 – biochemical, small-molecule microarray, 635 nm fluorescence, primary screen (AID 1126); conditions: fluorescence 635 nm, higher = more signal;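 also: printed compound slides probed with Chrdl2 protein at 4 µg/mL for 1 h at 4 C; score merges 667 nm emission intensity with signal to noise over three replicate slides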
[8] = target: Concanavalin-A (Canavalia ensiformis) (UniProt P02866); assay: compounds binding concanavalin A lectin – biochemical, small-molecule microarray, Alexa647 label, 635 nm, artefact control for SMM control protein annotation, primary screen (AID 1127); conditions: ConA-A647 binding fluorescence, higher = more signal;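 also: z combines 667 nm emission intensity with signal-to-noise across three replicate slides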
Concanavalin-A (Canavalia ensiformis), sequence (P02866 whole entry, looked up): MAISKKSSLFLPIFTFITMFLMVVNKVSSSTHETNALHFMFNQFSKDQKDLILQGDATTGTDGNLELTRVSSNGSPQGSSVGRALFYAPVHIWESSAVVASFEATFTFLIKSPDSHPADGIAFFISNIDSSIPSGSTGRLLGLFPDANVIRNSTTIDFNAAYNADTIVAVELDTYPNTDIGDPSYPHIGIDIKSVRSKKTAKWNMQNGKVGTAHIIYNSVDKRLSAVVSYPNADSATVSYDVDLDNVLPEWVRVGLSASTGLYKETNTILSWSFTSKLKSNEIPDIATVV

SMILES	composite z-score (Albumin (Bos taurus))	composite Z-score [1]	composite z-score [2]	composite z-score [3]	composite z-score [4]	composite z-score [5]	composite z-score [6]	composite z-score (Sam68 (KHDRBS1))	composite z-score [7]	composite z-score [8]
CCN(CC)c1ccc(N2CC=CC34O[C@@H]5/C=C\CCCOC(=O)C5[C@H]3C(=O)N(CCO)[C@@H]4C2=O)cc1 (stereo not given in full)	-0.633	0.858 (inactive)	-0.299	-0.14	0.78	0.534	0.485	-0.526	-1.39	-0.362
CC(=O)NCCCC[C@@H]1NC(=O)[C@@H]2C[C@H](C(=O)NCCCCCCNC(=O)CS)[C@H](c3cccc(OCCO)c3)N2C1=O	-0.133	0.405 (inactive)	-0.0996	-0.151	0.561	1.48	0.689	0.825	0.568	0.914
CCOC(=O)[C@H]1C/C=C/C[C@H](C(=O)OCC)C(=O)O[C@H]2[C@@H](OC)O[C@H](CO)[C@@H](OC(=O)Nc3cccc(F)c3)[C@@H]2OC1=O	0.407	0.46 (inactive)	1.06	0.0593	0.66	1.86	0.903	1.19	0.306	0.189
COCCOC(=O)N1C(=O)[C@@]2(c3cc(C#CCCO)ccc31)[C@H](C(=O)N1CCc3cc(OC)c(OC)cc3C1)[C@H]1C(=O)O[C@H](c3ccccc3)[C@H](c3ccccc3)N1[C@@H]2c1ccc(O)cc1	-0.335	0.566 (inactive)	0.0893	-0.0846	0.471	2.33	0.255	1.29	0.425	1.04
C[C@]1(C(=O)NC2CC2)c2ccccc2C(=O)N(Cc2cc(C(F)(F)F)cc(C(F)(F)F)c2)[C@H]1c1ccc(CO)cc1	-0.0744	0.676 (inactive)	0.208	-0.0712	0.412	1.28	0.283	1.32	0.39	0.835
COCCOC(=O)N1C(=O)[C@@]2(c3cc(C#CC4=CCCCC4)ccc31)[C@H](C(=O)N1CCc3cc(OC)c(OC)cc3C1)[C@H]1C(=O)O[C@H](c3ccccc3)[C@H](c3ccccc3)N1[C@@H]2c1ccc(OCCO)cc1	0.448	0.238 (inactive)	0.0836	-0.152	0.194	1	0.378	1.29	0.69	1.14
COc1ccc(C(O)C2C=CC3C(=O)N(C)C(=O)C3N2N2CCCCC2)c2ccccc12 (stereo not given)	0.9	0.476 (inactive)	0.432	-0.0351	0.448	2.89	-0.32	1.31	-0.147	1.21
CN1C(=O)C2C=CC(C(O)c3ccccc3)N(Nc3ccccc3)C2C1=O (stereo not given)	0.761	0.131 (inactive)	-0.128	-0.0543	0.78	2.45	0.119	-0.0508	-1.02	0.142
C=CCOC(=O)[C@H]1[C@@H]2C(=O)O[C@@H](c3ccccc3)[C@@H](c3ccccc3)N2[C@@H](c2ccc(OCCOC(=O)[C@@H]3C[C@@H]4C(=O)N[C@@H](CCCC[N+](C)(C)C)C(=O)N4[C@@H]3c3ccc(O)cc3)cc2)[C@]12C(=O)Nc1ccccc12	0.0987	0.0848 (inactive)	0.011	-0.171	0.624	0.875	0.284	1.31	1.08	1.12
COc1ccc(CCN2C(=O)[C@@]3(Cc4ccccc42)c2ccccc2C(=O)N(Cc2ccccc2C(F)(F)F)[C@H]3c2ccc(CO)cc2)cc1	-0.951	0.319 (inactive)	-0.0718	-0.193	0.107	0.387	0.184	0.242	0.736	1.13
C=CC[C@]12N=C(c3ccc(OCCCO)cc3)O[C@H]1c1ccccc1N(Cc1ccccc1)C2=O	-0.0059	1.2 (inactive)	0.0225	-0.078	0.669	2.12	0.38	0.98	0.317	0.385
C=CCOC(=O)[C@@H]1[C@H]2C(=O)O[C@H](c3ccccc3)[C@H](c3ccccc3)N2[C@H](c2ccc(OCCOC(=O)[C@@H]3C[C@@H]4C(=O)N5CCC[C@H]5C(=O)N4[C@@H]3c3ccc(O)cc3)cc2)[C@@]12C(=O)Nc1ccc(I)cc12	0.71	1.23 (inactive)	-0.0831	-0.145	0.419	1.33	-0.0072	1.19	0.593	1.12
C=C[C@H](COC(C)=O)N(C(=O)OC(C)(C)C)S(=O)(=O)c1ccc(Br)cc1	-0.19	-0.526 (inactive)	0.704	0.463	0.162	0.216	0.0842	0.355	0.55	0.193
COCCOC(=O)N1C(=O)[C@@]2(c3ccccc31)[C@H](c1ccccc1OCCO)N1[C@H](c3ccccc3)[C@H](c3ccccc3)OC(=O)[C@H]1[C@@H]2C(=O)Nc1nc2ccccc2s1	0.665	0.746 (inactive)	0.133	-0.089	0.481	1.52	1.69	1.31	0.651	1.18
NCCCCCNC(=O)[C@@H]1C[C@@H]2C(=O)N[C@@H](Cc3ccccc3)C(=O)N2[C@@H]1c1cccc(OCCO)c1	0.654	0.376 (inactive)	0.0087	-0.112	0.698	1.18	0.463	0.861	-0.0335	1.05
CN(C)CCCNC(=O)[C@@]1(c2ccc([N+](=O)[O-])cc2)CC(=O)N(C2CCCCC2)[C@@H]1c1ccc(CO)cc1	0.611	-0.14 (inactive)	-0.0795	-0.146	0.395	1.68	-0.0291	0.819	-0.357	0.282

SMILES	composite z-score (Albumin (Bos taurus))	composite Z-score [1]	composite z-score [2]	composite z-score [3]	composite z-score [4]	composite z-score [5]	composite z-score [6]	composite z-score (Sam68 (KHDRBS1))	composite z-score [7]	composite z-score [8]
COCCOC(=O)N1C(=O)[C@@]2(c3cc(C#Cc4ccc(OC)cc4)ccc31)[C@H](C(N)=O)[C@H]1C(=O)O[C@H](c3ccccc3)[C@H](c3ccccc3)N1[C@@H]2c1ccccc1OCCO	0.73	0.611 (inactive)	0.293	0.151	0.653	2.54	1.11	1.3	0.565	1.17
CCOC(=O)C1=CCC(c2ccc(C)cc2)N(S(=O)(=O)c2ccc(C)cc2)C1 (stereo not given)	0.0328	0.798 (inactive)	0.037	-0.146	0.251	1.43	-0.347	0.747	0.137	0.995
CCOc1cc(C(O)C2C=CC3C(=O)N(c4ccccc4)C(=O)C3N2Nc2ccccc2)ccc1O (stereo not given)	0.0944	-0.224 (inactive)	-0.0647	-0.164	0.617	1.31	0.791	0.381	-0.988	0.403
Cc1ccc(S[C@]2(C(=O)NCC(C)C)CC(=O)N(Cc3cc(C(F)(F)F)cc(C(F)(F)F)c3)[C@@H]2c2ccc(CO)cc2I)cc1	0.0274	0.786 (inactive)	-0.188	-0.0415	0.89	0.234	0.77	-0.47	-1.76	-1.39
[N-]=[N+]=Nc1ccccc1C[C@]1(C(N)=O)N=C(c2ccc(OCCCO)cc2)O[C@H]1c1ccccc1	0.989	0.364 (inactive)	0.0556	-0.106	0.662	2.59	0.386	0.974	-1.18	0.6
CC(C)C[C@@H]1NC(=O)[C@H]2C[C@@H](C(=O)NCCCCCCN(C)C)[C@@H](c3ccc(O)cc3)N2C1=O	-0.581	0.531 (inactive)	0.0293	-0.112	0.479	2.03	0.588	1.32	1.29	1.17
CC(CO)N1C(=O)[C@@H]2C3C(=O)OCCC/C=C\[C@H]3OC23C=CCN(c2ccc4ccccc4c2)C(=O)[C@@H]13 (stereo not given in full)	0.611	-0.0775 (inactive)	-0.219	-0.115	0.0684	-0.519	-0.377	-0.704	-0.535	-0.172
COCCOC(=O)N1C(=O)[C@@]2(c3cc(C#CC4=CCCCC4)ccc31)[C@H](C(=O)Nc1nc3ccccc3s1)[C@H]1C(=O)O[C@H](c3ccccc3)[C@H](c3ccccc3)N1[C@@H]2c1ccc(OCCO)cc1	0.1	-0.114 (inactive)	0.0286	-0.148	0.0924	0.417	0.338	1.16	0.984	1.03
CN1C(=O)C2C=CC(C(O)C3=C[C@H]4C[C@@H](C3)C4(C)C)N(Nc3ccccc3)C2C1=O (stereo not given in full)	0.566	-0.636 (inactive)	0.169	-0.0712	0.645	1.75	-0.678	1.31	0.307	0.782
COCCOC(=O)N1C(=O)[C@@]2(c3cc(C#CC4=CCCCC4)ccc31)[C@H](c1ccc(O)cc1)N1[C@H](c3ccccc3)[C@H](c3ccccc3)OC(=O)[C@H]1[C@@H]2C(N)=O	-0.353	0.544 (inactive)	0.092	-0.253	0.331	1.16	0.45	1.01	0.71	1.06
CC(C)(C)OC(=O)CC[C@@]1(C(=O)NCCN2CCOCC2)N=C(c2ccc(OCCCO)cc2)O[C@@H]1c1ccccc1N=[N+]=[N-]	0.641	0.393 (inactive)	0.375	0.103	0.742	1.81	0.0412	1.33	0.178	0.289
COc1ccc(C(=O)Nc2ccc(CN3C(=O)[C@@]4(O[C@@H](CCO)[C@H]([Si](C)(C)c5ccc(OC)cc5)[C@H]4C)c4ccccc43)cc2)cc1	-0.338	0.673 (inactive)	0.0034	-0.0999	0.531	0.81	0.292	1.3	0.959	1.14
[N-]=[N+]=NCc1ccccc1[C@@H]1OC(c2ccc(OCCCO)cc2)=N[C@]1(CCS(=O)(=O)c1ccccc1)C(=O)NCc1ccccc1	0.732	0.0035 (inactive)	0.946	0.257	0.694	1.89	1.77	1.3	0.518	1.11
O=C(NCc1ccccc1)[C@@]1(CCS(=O)(=O)c2ccccc2)N=C(c2ccc(OCCCO)cc2)O[C@H]1c1ccccc1	1.01	0.198 (inactive)	0.471	-0.0128	0.615	3.07	0.557	1.29	-0.481	1.16
CC1CC/C=C\[C@H]2OC34C=CCN(Cn5nnc6ccccc65)C(=O)[C@H]3N(C(CO)C(C)C)C(=O)[C@@H]4C2C(=O)O1 (stereo not given in full)	0.568	-0.0775 (inactive)	-0.0647	-0.14	0.662	2.23	0.549	0.272	-0.89	-0.43
